In the supplement of paper PMC12669032:
“And” between values parts separate entries of the source, which are not always exact repeats. Identical values can stand only once.

What follows are compounds tested on Bacteroides stercoris (assay: growth AUC relative to DMSO control (median of replicates) (fraction); higher = more growth (less inhibition), active = hit call of the paper). Conditions: 20 µM; 24 h;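 active = AUC reduced over 20% with Padj below 0.05 in at least 2 of 3 replicates; inactive = otherwise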.
Procedure, shortened: (§1)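 Gut bacterial monocultures were grown anaerobically at 37 °C in mGAM from a starting OD600 of 0.05 with 20 µM compound (1% DMSO), in round-bottom 96-well plates under pierced gas-permeable seals, and OD600 was read hourly for 24 h. With the minimum OD set to 0, area under the growth curve was normalised to the plate median of solvent-only wells, or to row and column medians on the industrial chemical plate. Each value is the median of three biological replicates grown on separate days.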
For `Cc1c(N)cccc1N`, the “growth AUC” value was 1.18 (inactive).
For `c1cc2ccc3cccc4ccc(c1)c2c34`, the “growth AUC” value was 1.01 (inactive).
In the case of `O=c1oc2ccccc2c(O)c1C1CC(c2ccc(-c3ccc(Br)cc3)cc2)Cc2ccccc21` (stereo not drawn), the “growth AUC” value is reported as 0.00883 (active).
In the case of `COP(=O)(OC)SCn1c(=O)oc2cc(Cl)cnc21`, the “growth AUC” value is reported as 1.01 (inactive).
For `CNC(=O)ON=C(CSC)C(C)(C)C`, the “growth AUC” value was 1 (inactive).
In the case of `COc1ccc(/C(=C/C(=O)N2CCOCC2)c2ccc(F)cc2)cc1OC`, the “growth AUC” value is reported as 0.921 (inactive).
With `Cc1ccc(N=CN(C)C=Nc2ccc(C)cc2C)c(C)c1` the “growth AUC” value was 1.05 (inactive).
With `Cc1c(COC(=O)[C@@H]2[C@H](/C=C(\Cl)C(F)(F)F)C2(C)C)cccc1-c1ccccc1` the “growth AUC” value was 0.972 (inactive).
With `CCOP(=S)(OCC)Oc1cc(-c2ccccc2)on1` the “growth AUC” value was 0.961 (inactive).
`COP(=O)(OC)C(O)C(Cl)(Cl)Cl` (stereo not drawn) was tested, and the “growth AUC” value was 1.01 (inactive).
`C=CC(N)=O` was tested, and the “growth AUC” value was 0.983 (inactive).
For `CNC(=O)Oc1cc(C)c(S(C)=O)c(C)c1` (stereo not drawn), the “growth AUC” value was 1.13 (inactive).
With `COP(N)(=O)SC` (stereo not drawn) the “growth AUC” value was 1.1 (inactive).
For `CCOP(=S)(OCC)Oc1nc(Cl)c(Cl)cc1Cl`, the “growth AUC” value was 1.07 (inactive).
For `CC(=NC#N)N(C)Cc1ccc(Cl)nc1`, the “growth AUC” value was 1.08 (inactive) and 0.985 (inactive).
For `O=C(NC(=O)c1c(F)cccc1F)Nc1ccc(Cl)cc1`, the “growth AUC” value was 0.974 (inactive).
`O=C(Nc1ccccc1)c1ccccc1I` was tested, and the “growth AUC” value was 1.05 (inactive).
`COCc1c(F)c(F)c(COC(=O)[C@@H]2[C@@H](C=C(Cl)Cl)C2(C)C)c(F)c1F` was tested, and the “growth AUC” value was 1.29 (inactive).
With `CN1CSC(=S)N(C)C1` the “growth AUC” value was 0.942 (inactive).
For `O=C1c2ccccc2C(=O)N1SC(Cl)(Cl)Cl`, the “growth AUC” value was 0.995 (inactive).
With `CC(C)(C)c1ccc(CCOc2ncnc3ccccc23)cc1` the “growth AUC” value was 0.872 (inactive).
With `NCP(=O)(O)O` the “growth AUC” value was 1.17 (inactive).
In the case of `CC1CNC(=S)N1` (stereo not drawn), the “growth AUC” value is reported as 1.09 (inactive).
`CC1(C)[C@H](/C=C(\Cl)C(F)(F)F)[C@@H]1C(=O)O[C@@H](C#N)c1cccc(Oc2ccccc2)c1` was tested, and the “growth AUC” value was 0.971 (inactive).
`COP(=S)(OC)SCN1C(=O)c2ccccc2C1=O` was tested, and the “growth AUC” value was 0.97 (inactive).
In the case of `COP(=S)(OC)Oc1ccc(S(C)(=O)=O)c(C)c1`, the “growth AUC” value is reported as 1.04 (inactive).
`CC(C)NC(=O)N1CC(=O)N(c2cc(Cl)cc(Cl)c2)C1=O` was tested, and the “growth AUC” value was 1.1 (inactive).
`Cc1ccc(NC(=O)c2snnc2C)cc1Cl` was tested, and the “growth AUC” value was 0.879 (inactive).
`COCC(=O)N(c1c(C)cccc1C)N1CCOC1=O` was tested, and the “growth AUC” value was 0.978 (inactive).
`O=C(NC(=O)c1c(F)cccc1F)Nc1ccc(Cl)c(Oc2ncc(C(F)(F)F)cc2Cl)c1` was tested, and the “growth AUC” value was 0.98 (inactive).
`COP(=O)(OC)OC(Br)C(Cl)(Cl)Br` (stereo not drawn) was tested, and the “growth AUC” value was 0.984 (inactive).
For `CC(C)(COCc1cccc(Oc2ccccc2)c1)c1ccc(OC(F)(F)Br)cc1`, the “growth AUC” value was 1.04 (inactive).
For `CC1(C)C(C=C(Cl)Cl)C1C(=O)OC(C#N)c1cccc(Oc2ccccc2)c1` (mixture of isomers), the “growth AUC” value was 1.11 (inactive).
In the case of `CNC(=O)Oc1ccccc1OC(CCl)OC` (stereo not drawn), the “growth AUC” value is reported as 1.23 (inactive).
`CCOP(=O)(OCC)Oc1ccc([N+](=O)[O-])cc1` was tested, and the “growth AUC” value was 1.08 (inactive).
`N#Cc1cc(Br)c(O)c(Br)c1` was tested, and the “growth AUC” value was 0.875 (inactive).
With `COP(=S)(OC)Oc1cc(Cl)c(I)cc1Cl` the “growth AUC” value was 1.04 (inactive).
In the case of `COP(=S)(OC)Oc1ccc([N+](=O)[O-])cc1`, the “growth AUC” value is reported as 1.04 (inactive).
For `CC(C)[C@@H](Nc1ccc(C(F)(F)F)cc1Cl)C(=O)OC(C#N)c1cccc(Oc2ccccc2)c1` (stereo partly drawn), the “growth AUC” value was 1.01 (inactive).

These compounds were tested on Bacteroides thetaiotaomicron in the same assay as above. Conditions: 20 µM; 24 h.
Procedure, shortened: as §1
`Cc1c(N)cccc1N` was tested, and the “growth AUC” value was 0.992 (inactive).
In the case of `c1cc2ccc3cccc4ccc(c1)c2c34`, the “growth AUC” value is reported as 0.997 (inactive).
`O=c1oc2ccccc2c(O)c1C1CC(c2ccc(-c3ccc(Br)cc3)cc2)Cc2ccccc21` (stereo not drawn) was tested, and the “growth AUC” value was 0.788 (active).
For `COP(=O)(OC)SCn1c(=O)oc2cc(Cl)cnc21`, the “growth AUC” value was 1.01 (inactive).
With `CNC(=O)ON=C(CSC)C(C)(C)C` the “growth AUC” value was 0.986 (inactive).
For `COc1ccc(/C(=C/C(=O)N2CCOCC2)c2ccc(F)cc2)cc1OC`, the “growth AUC” value was 0.997 (inactive).
In the case of `Cc1ccc(N=CN(C)C=Nc2ccc(C)cc2C)c(C)c1`, the “growth AUC” value is reported as 1.01 (inactive).
For `Cc1c(COC(=O)[C@@H]2[C@H](/C=C(\Cl)C(F)(F)F)C2(C)C)cccc1-c1ccccc1`, the “growth AUC” value was 0.974 (inactive).
With `CCOP(=S)(OCC)Oc1cc(-c2ccccc2)on1` the “growth AUC” value was 0.956 (inactive).
`COP(=O)(OC)C(O)C(Cl)(Cl)Cl` (stereo not drawn) was tested, and the “growth AUC” value was 1.01 (inactive).
In the case of `C=CC(N)=O`, the “growth AUC” value is reported as 0.99 (inactive).
For `CNC(=O)Oc1cc(C)c(S(C)=O)c(C)c1` (stereo not drawn), the “growth AUC” value was 0.978 (inactive).
With `COP(N)(=O)SC` (stereo not drawn) the “growth AUC” value was 1.04 (inactive).
In the case of `CCOP(=S)(OCC)Oc1nc(Cl)c(Cl)cc1Cl`, the “growth AUC” value is reported as 0.978 (inactive).
With `CC(=NC#N)N(C)Cc1ccc(Cl)nc1` the “growth AUC” value was 0.987 (inactive) and 0.95 (inactive).
For `O=C(NC(=O)c1c(F)cccc1F)Nc1ccc(Cl)cc1`, the “growth AUC” value was 0.997 (inactive).
For `O=C(Nc1ccccc1)c1ccccc1I`, the “growth AUC” value was 1.01 (inactive).
With `COCc1c(F)c(F)c(COC(=O)[C@@H]2[C@@H](C=C(Cl)Cl)C2(C)C)c(F)c1F` the “growth AUC” value was 1.03 (inactive).
`CN1CSC(=S)N(C)C1` was tested, and the “growth AUC” value was 0.976 (inactive).
With `O=C1c2ccccc2C(=O)N1SC(Cl)(Cl)Cl` the “growth AUC” value was 0.999 (inactive).
With `CC(C)(C)c1ccc(CCOc2ncnc3ccccc23)cc1` the “growth AUC” value was 0.975 (inactive).
`NCP(=O)(O)O` was tested, and the “growth AUC” value was 0.982 (inactive).
In the case of `CC1CNC(=S)N1` (stereo not drawn), the “growth AUC” value is reported as 1 (inactive).
`CC1(C)[C@H](/C=C(\Cl)C(F)(F)F)[C@@H]1C(=O)O[C@@H](C#N)c1cccc(Oc2ccccc2)c1` was tested, and the “growth AUC” value was 0.997 (inactive).
`COP(=S)(OC)SCN1C(=O)c2ccccc2C1=O` was tested, and the “growth AUC” value was 0.978 (inactive).
For `COP(=S)(OC)Oc1ccc(S(C)(=O)=O)c(C)c1`, the “growth AUC” value was 0.994 (inactive).
`CC(C)NC(=O)N1CC(=O)N(c2cc(Cl)cc(Cl)c2)C1=O` was tested, and the “growth AUC” value was 1.01 (inactive).
With `Cc1ccc(NC(=O)c2snnc2C)cc1Cl` the “growth AUC” value was 0.905 (inactive).
In the case of `COCC(=O)N(c1c(C)cccc1C)N1CCOC1=O`, the “growth AUC” value is reported as 0.99 (inactive).
For `O=C(NC(=O)c1c(F)cccc1F)Nc1ccc(Cl)c(Oc2ncc(C(F)(F)F)cc2Cl)c1`, the “growth AUC” value was 1.01 (inactive).
In the case of `COP(=O)(OC)OC(Br)C(Cl)(Cl)Br` (stereo not drawn), the “growth AUC” value is reported as 0.953 (inactive).
`CC(C)(COCc1cccc(Oc2ccccc2)c1)c1ccc(OC(F)(F)Br)cc1` was tested, and the “growth AUC” value was 0.976 (inactive).
With `CC1(C)C(C=C(Cl)Cl)C1C(=O)OC(C#N)c1cccc(Oc2ccccc2)c1` (mixture of isomers) the “growth AUC” value was 0.981 (inactive).
`CNC(=O)Oc1ccccc1OC(CCl)OC` (stereo not drawn) was tested, and the “growth AUC” value was 1.02 (inactive).
For `CCOP(=O)(OCC)Oc1ccc([N+](=O)[O-])cc1`, the “growth AUC” value was 1.01 (inactive).
With `N#Cc1cc(Br)c(O)c(Br)c1` the “growth AUC” value was 0.997 (inactive).
In the case of `COP(=S)(OC)Oc1cc(Cl)c(I)cc1Cl`, the “growth AUC” value is reported as 0.964 (inactive).
In the case of `COP(=S)(OC)Oc1ccc([N+](=O)[O-])cc1`, the “growth AUC” value is reported as 0.975 (inactive).
In the case of `CC(C)[C@@H](Nc1ccc(C(F)(F)F)cc1Cl)C(=O)OC(C#N)c1cccc(Oc2ccccc2)c1` (stereo partly drawn), the “growth AUC” value is reported as 0.994 (inactive).
